# In PubChem BioAssay (NCATS):
# Results filed as inconclusive are left out. Active and inactive are the calls of the source. Unless noted, calls come from the whole dose curve.
# Columns and labels:
# [1] = target: Cytochrome P450 3A4 (Homo sapiens) (UniProt P08684); assay: qHTS Assay for Inhibitors and Substrates of Cytochrome P450 3A4 (AID 884; active = well fitted curve in the direction sought with a large enough effect; an effect the other way counts as inactive or inconclusive; note: % is set by controls: 0 for no effect and ±100 for the full control effect; nearly all actives have a fitted effect of over 50% in size)
# Sequence of Cytochrome P450 3A4 (Homo sapiens) (P08684 whole entry, looked up): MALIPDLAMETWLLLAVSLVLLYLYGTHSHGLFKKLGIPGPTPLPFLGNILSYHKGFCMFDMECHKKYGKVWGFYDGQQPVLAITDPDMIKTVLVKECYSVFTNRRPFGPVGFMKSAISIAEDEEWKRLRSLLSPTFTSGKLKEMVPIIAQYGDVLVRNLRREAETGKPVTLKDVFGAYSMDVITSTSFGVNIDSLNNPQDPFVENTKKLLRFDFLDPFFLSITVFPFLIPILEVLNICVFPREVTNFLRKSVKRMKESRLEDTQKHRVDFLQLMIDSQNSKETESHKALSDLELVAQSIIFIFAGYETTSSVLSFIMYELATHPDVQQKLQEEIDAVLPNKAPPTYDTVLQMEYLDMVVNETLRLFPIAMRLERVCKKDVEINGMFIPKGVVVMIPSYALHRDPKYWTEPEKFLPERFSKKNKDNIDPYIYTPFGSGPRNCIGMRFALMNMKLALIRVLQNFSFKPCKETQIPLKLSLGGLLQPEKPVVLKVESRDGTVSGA
# Summary of the method: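 20 nM human CYP3A4 with 25 uM Luciferin-PPXE (at KM) in 200 mM KPO4, preincubated 10 min with compound; NADPH regeneration started a 60 min RT reaction. Luciferin detected by luminescence, normalized to 57 uM ketoconazole as full inhibition.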
# [2] = Confirmation and Secondary Assay for Modulators of Hemoglobin Beta Chain Splicing at IVS2 654 locus (AID 910; active = well fitted curve in the direction sought with a large enough effect; an effect the other way counts as inactive or inconclusive; note: % of control where 0% means no effect)
# Summary of the method: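 HeLa cells stably carrying EGFP interrupted by mutant beta-globin IVS2-654 intron (CMV-driven) were treated with compound for 2 days at 37C; corrected splicing was scored as total peak GFP intensity per well (488 nm excitation, 500-520 nm emission).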
# [3] = target: Ubiquitin carboxyl-terminal hydrolase 1 (Homo sapiens) (UniProt O94782); assay: Inhibitors of USP1/UAF1: Pilot qHTS (AID 504865; active = well fitted curve in the direction sought with a large enough effect; an effect the other way counts as inactive or inconclusive;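 note: rhodamine fluorescence freed from ubiquitin-rhodamine substrate followed over time; top concentration of the series differs between compounds; % is set by controls: 0 for no effect and ±100 for the full control effect; nearly all actives have a fitted effect of over 35% in size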)
# Sequence of Ubiquitin carboxyl-terminal hydrolase 1 (Homo sapiens) (O94782 whole entry, looked up): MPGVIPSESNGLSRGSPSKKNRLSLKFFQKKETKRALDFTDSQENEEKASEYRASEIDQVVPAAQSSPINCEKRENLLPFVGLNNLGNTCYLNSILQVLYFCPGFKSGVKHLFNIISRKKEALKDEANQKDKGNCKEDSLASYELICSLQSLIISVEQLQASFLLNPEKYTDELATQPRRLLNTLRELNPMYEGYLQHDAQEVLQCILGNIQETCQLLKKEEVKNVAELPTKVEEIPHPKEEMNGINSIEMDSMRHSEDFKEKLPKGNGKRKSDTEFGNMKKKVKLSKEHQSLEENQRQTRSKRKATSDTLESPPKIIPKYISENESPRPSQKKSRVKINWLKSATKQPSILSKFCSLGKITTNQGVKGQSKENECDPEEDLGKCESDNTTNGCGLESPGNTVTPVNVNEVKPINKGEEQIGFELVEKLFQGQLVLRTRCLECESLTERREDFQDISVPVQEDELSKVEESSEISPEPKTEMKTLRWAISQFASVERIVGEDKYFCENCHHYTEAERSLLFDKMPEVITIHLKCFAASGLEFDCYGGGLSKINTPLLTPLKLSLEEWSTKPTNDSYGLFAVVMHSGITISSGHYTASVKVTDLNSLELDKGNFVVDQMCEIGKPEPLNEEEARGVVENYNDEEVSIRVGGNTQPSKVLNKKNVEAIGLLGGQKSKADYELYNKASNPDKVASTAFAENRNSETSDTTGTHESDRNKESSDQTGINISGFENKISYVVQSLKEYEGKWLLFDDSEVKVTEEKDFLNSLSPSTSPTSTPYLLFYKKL
# Summary of the method: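 Enzyme-free wells gave the negative control, while test wells held 1nM USP1/UAF1 preincubated with compound for 15 min at room temperature. Ub-Rho at 150nM final started the reaction, and fluorescence at 480/540 nm was recorded kinetically.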
# [4] = target: Cytochrome P450 2D6 (Homo sapiens) (UniProt P10635); assay: Cytochrome P450 family 2 subfamily D member 6 (CYP2D6) small molecule antagonists: luciferase biochemical (cell-free) qHTS assay (AID 1645840; active = well fitted curve in the direction sought with a large enough effect in the repeat runs; an effect the other way counts as inactive or inconclusive; note: % is set by controls: 0 for no effect and ±100 for the full control effect; nearly all actives have a fitted effect of over 55% in size)
# Sequence of Cytochrome P450 2D6 (Homo sapiens) (P10635 whole entry, looked up): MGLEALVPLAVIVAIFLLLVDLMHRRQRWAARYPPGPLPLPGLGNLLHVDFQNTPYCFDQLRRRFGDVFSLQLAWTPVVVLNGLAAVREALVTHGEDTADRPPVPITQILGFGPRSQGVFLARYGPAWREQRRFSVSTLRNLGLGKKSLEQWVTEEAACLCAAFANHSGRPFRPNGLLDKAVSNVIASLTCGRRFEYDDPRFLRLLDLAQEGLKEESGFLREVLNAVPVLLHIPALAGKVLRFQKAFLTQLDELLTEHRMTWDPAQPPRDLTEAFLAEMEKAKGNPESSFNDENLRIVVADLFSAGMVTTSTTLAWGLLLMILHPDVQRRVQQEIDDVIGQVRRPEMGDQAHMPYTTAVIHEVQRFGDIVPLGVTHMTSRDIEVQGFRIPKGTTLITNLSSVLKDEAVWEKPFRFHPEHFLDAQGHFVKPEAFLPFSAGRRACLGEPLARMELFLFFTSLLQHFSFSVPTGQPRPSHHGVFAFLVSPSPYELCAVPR
# Summary of the method: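 P450-Glo luminescent screen: recombinant CYP2D6 enzyme–proluciferin substrate mix preincubated with compound 10 min at room temperature, then NADPH regeneration added for 1 h at room temperature. Detection reagent added for 20 min; luciferin light read as relative luminescence units.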
# [5] = target: Cytochrome P450 2C9 (Homo sapiens) (UniProt P11712); assay: Cytochrome P450 family 2 subfamily C member 9 (CYP2C9) small molecule antagonists: luciferase biochemical (cell-free) qHTS assay (AID 1645842; active = well fitted curve in the direction sought with a large enough effect in the repeat runs; an effect the other way counts as inactive or inconclusive; note: nearly all actives have a fitted effect of over 55% in size; note: potency is the fitted concentration of half-maximal effect; for activity change, negative = inhibition: % is set by controls: 0 for no effect and ±100 for the full control effect)
# Sequence of Cytochrome P450 2C9 (Homo sapiens) (P11712 whole entry, looked up): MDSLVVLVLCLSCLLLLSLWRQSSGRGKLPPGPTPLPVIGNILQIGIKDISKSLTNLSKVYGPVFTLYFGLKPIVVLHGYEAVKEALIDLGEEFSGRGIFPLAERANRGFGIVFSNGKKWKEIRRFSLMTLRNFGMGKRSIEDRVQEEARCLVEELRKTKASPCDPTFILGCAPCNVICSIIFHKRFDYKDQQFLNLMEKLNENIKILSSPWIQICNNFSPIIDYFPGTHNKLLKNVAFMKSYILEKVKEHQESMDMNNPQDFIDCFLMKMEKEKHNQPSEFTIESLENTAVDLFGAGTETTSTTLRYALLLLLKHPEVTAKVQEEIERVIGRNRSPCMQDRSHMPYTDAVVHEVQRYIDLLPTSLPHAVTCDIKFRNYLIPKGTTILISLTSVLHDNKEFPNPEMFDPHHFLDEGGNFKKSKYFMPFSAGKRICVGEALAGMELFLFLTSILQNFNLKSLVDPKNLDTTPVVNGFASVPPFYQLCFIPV
# Summary of the method: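 Luminescence, after 20 min with luciferin detection reagent, reflected CYP2C9 turnover during a 1 h NADPH-driven reaction at 37C. Enzyme-substrate mix contained 0.4% bovine serum albumin and was preincubated with compound 10 min at room temperature.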
# [6] = Confirmation and Secondary Assay for Modulators of Hemoglobin Beta Chain Splicing at IVS2 705 locus (AID 930; active = well fitted curve in the direction sought with a large enough effect; an effect the other way counts as inactive or inconclusive;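 note: HeLa cells stably expressing the EGFP-705 splicing reporter; GFP fluorescence per well restored by corrected splicing of the IVS2-705 intron in EGFP; % of control where 0% means no effect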)
# Summary of the method: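 Read-out: total peak GFP fluorescence per well (488 nm excitation, 500-520 nm emission) by laser-scanning cytometry. Cells: HeLa EGFP-705 splicing reporter, 2 days compound exposure in Optimem/2% FCS.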
# [7] = qHTS Assay for Lipid Storage Modulators (AID 1519); settings: Drosophila S3 cells, BODIPY lipid droplet/cell ratio, laser cytometry, cells loaded with oleic acid; for activity change, negative = inhibition: at 57.5 µM (top of the series); note: potency is the fitted concentration of half-maximal effect; for activity change, negative = inhibition: % is set by controls: 0 for no effect and ±100 for the full control effect
# Summary of the method: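 Cells seeded at 5,000 per well were treated with compounds over a concentration series and loaded with oleic acid (400 uM, as added). Lipid droplet fluorescence (488 nm excitation, 500-530 nm channel) was read by laser-scanning cytometry and normalized to 20 uM Triacsin C.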
# [8] = Confirmatory qHTS to identify inhibitors of SARS-CoV-2 cell entry (AID 1645844); note: potency is the fitted concentration of half-maximal effect; nearly all actives have a fitted effect of over 45% in size
# Summary of the method: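 HEK293-ACE2 cells (Expi293F stably expressing human ACE2) were pretreated with compounds for 1 hr at 37C, then infected with MLV-based particles carrying Wuhan-Hu-1 spike (C-terminal 19-aa truncation). Luciferase luminescence read after 48 hr; normalized to spike PP (100%) and bald PP (0%).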
# [9] = Cytotoxicity counterscreen for inhibitors of SARS-CoV-2 cell entry (AID 1645845); settings: outcome: dose series up to 57.1 µM unless noted; note: % is set by controls: 0 for no effect and ±100 for the full control effect; nearly all actives have a fitted effect of over 50% in size
# Summary of the method: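 Expi293F/hACE2 cells seeded overnight; cpd pin-transferred in DMSO, 1 h preincubation, + media, 48 h 37 C 5% CO2; ATPLite 1step luminescence; normalized to cells and no cells.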
# [10] = Primary qHTS to identify inhibitors of SARS-CoV-2 cell entry (AID 1645846); settings: SARS-CoV-2 pseudovirus cell entry assay, luminescence; activity change, negative = inhibition: at 57.1 µM (top of the series) unless noted; note: nearly all actives have a fitted effect of over 45% in size; note: potency is the fitted concentration of half-maximal effect
# Summary of the method: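 Using luciferase-reporting pseudoviruses carrying Wuhan-Hu-1 spike, the screen tracks entry into stably ACE2-expressing cells over 48 hr. Activity is expressed relative to spike particles versus particles lacking any fusion protein.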
# [11] = VSVG counterscreen qHTS to identify inhibitors of SARS-CoV-2 cell entry (AID 1645847); note: nearly all actives have a fitted effect of over 65% in size; note: potency is the fitted concentration of half-maximal effect; for activity change, negative = inhibition: % is set by controls: 0 for no effect and ±100 for the full control effect
# Summary of the method: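 Entry of VSV-G pseudotyped particles into human ACE2-expressing HEK293 cells was measured by luciferase luminescence 48 h after infection, with compound added 1 h beforehand.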
# [12] = target: Cytochrome P450 3A4 (Homo sapiens) (UniProt P08684); assay: qHTS Assay for Activators of Cytochrome P450 3A4 (AID 885; active = well fitted curve in the direction sought with a large enough effect; an effect the other way counts as inactive or inconclusive; note: nearly all actives have a fitted effect of over 65% in size)
# Summary of the method: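 Steps: enzyme/substrate mix dispensed; compound added, 10 min RT; NADPH regeneration solution added, 60 min RT; luciferin detection buffer stops reaction; 20 min later luminescence measured.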
# [13] = measured here: cell count channel max response
# [14] = measured here: lipid channel max response
compound,measurement,setting,value
CC(=O)Oc1ccc(Cl)c2cccnc12,Potency,[1],inactive
same,Potency,[2],inactive
same,Potency,[3],inactive
same,Potency,[4],inactive
same,Potency,[5],inactive
COc1cc2c(cc1O)CCNC2C (stereo not drawn),Potency,[1],inactive
same,Potency,[6],inactive
same,"activity change, negative = inhibition",[7],6.98% (inactive)
same,max response,[7]; [13],8.33%
same,max response,[7]; [14],17.5%
CCC(CO)NC(=O)C1C=C2c3cccc4[nH]cc(c34)CC2N(C)C1 (stereo not drawn),Potency,[2],inactive
same,Potency,[6],inactive
same,"activity change, negative = inhibition",[7],10.6% (inactive)
same,max response,[7]; [13],3.07%
same,max response,[7]; [14],18.5%
Cc1cc(/C=c2/sc3nc4ccccc4n3c2=O)c(C)n1-c1ccccc1,Potency,[8],0.0341 µM (active)
same,Potency,[9],inactive
same,"activity change, negative = inhibition",[10],-93.9%
same,Potency,[11],0.0681 µM (active)
O=C(CC[N+](=O)[O-])OCC1OC(O)C(OC(=O)CC[N+](=O)[O-])[C@@H](OC(=O)CC[N+](=O)[O-])C1OC(=O)CC[N+](=O)[O-] (stereo partly drawn),Potency,[2],inactive
same,Potency,[6],inactive
same,"activity change, negative = inhibition",[7],3.27% (inactive)
same,max response,[7]; [13],13%
same,max response,[7]; [14],17.5%
N#CC(O[C@@H]1OC(COC2OC(CO)C(O)C(O)[C@@H]2O)C(O)C(O)C1O)c1ccccc1 (stereo partly drawn),Potency,[1],inactive
same,Potency,[2],inactive
same,Potency,[6],inactive
same,"activity change, negative = inhibition",[7],2.68% (inactive)
same,max response,[7]; [13],-0.407%
same,max response,[7]; [14],5.27%
CCCCNc1ncc(-c2ccc(CN3CCOCC3)cn2)c(NC2CCC(O)CC2)n1 (stereo not drawn),Potency,[8],1.05 µM (active)
same,Potency,[9],inactive
C[C@@]12CCC3C(CCC4=CC(=O)CC[C@]43C)C1CCC2O (stereo partly drawn),Potency,[1],inactive
same,Potency,[2],inactive
same,Potency,[6],inactive
same,"activity change, negative = inhibition",[7],-1.38% (inactive)
same,max response,[7]; [13],0.874%
same,max response,[7]; [14],1.24%
CCN1C[C@@]2(OC(=O)c3ccccc3NC(C)=O)CCC(OC)[C@@]34C5CC6C(OC)C[C@@](O)(C(CC23)[C@@H]14)C5(O)C6OC (stereo partly drawn),Potency,[1],inactive
same,Potency,[2],inactive
same,Potency,[6],inactive
same,"activity change, negative = inhibition",[7],4.73% (inactive)
same,max response,[7]; [13],10.9%
same,max response,[7]; [14],17%
COc1cc2c(cc1OC)[C@@H]1C(=O)c3ccc4oc(C(C)C)cc4c3OC1CO2 (stereo partly drawn),Potency,[2],inactive
same,Potency,[6],inactive
same,Potency,[7],2.51 µM (active)
same,max response,[7]; [13],-28.2%
same,max response,[7]; [14],-80.9%
C[C@H]1COCCN1c1cc(C2(S(=O)(=O)C3CC3)CC2)nc(-c2ccc(NC(=S)NCCO)cc2)n1,Potency,[8],0.764 µM (active)
same,Potency,[9],inactive
same,"activity change, negative = inhibition",[10],-79.3%
same,Potency,[11],0.304 µM (active)
CC(=O)OC1CC2C(C)(C)C(O)C=C[C@@]2(C)C2CC[C@]3(C)C(=CC(=O)OC3c3ccoc3)[C@]12C (stereo partly drawn),Potency,[12],inactive
same,Potency,[2],inactive
same,Potency,[6],inactive
same,"activity change, negative = inhibition",[7],6.31% (inactive)
same,max response,[7]; [13],-2.89%
same,max response,[7]; [14],6.06%
CS(=O)(=O)c1ccc(-c2cnc(NCc3ccco3)n3cnnc23)cc1,Potency,[8],27.1 µM (active)
same,Potency,[9],inactive
same,"activity change, negative = inhibition",[10],-43.5%
same,Potency,[11],inactive
O=C(O)CCC1NCC2CC1CN1CCCCC21 (stereo not drawn),Potency,[1],inactive
same,Potency,[2],inactive
same,Potency,[6],inactive
same,"activity change, negative = inhibition",[7],2.61% (inactive)
same,max response,[7]; [13],3.62%
same,max response,[7]; [14],5.45%
COC1C(O)C(OC2CC[C@]3(C=O)C4C(OC(C)=O)C[C@@]5(C)C(C6=CC(=O)OC6)CC[C@]5(O)C4CC[C@]3(O)C2)OC(C)C1OC(C)=O (stereo partly drawn),Potency,[1],inactive
same,Potency,[2],inactive
same,Potency,[6],inactive
same,"activity change, negative = inhibition",[7],4.28% (inactive)
same,max response,[7]; [13],10%
same,max response,[7]; [14],17.4%
CC1(C)C(O)CC(=O)[C@]2(C)C1CC(=O)[C@]1(C)C2CC[C@@]2(C)C(c3ccoc3)OC(=O)C3O[C@@]321 (stereo partly drawn),Potency,[12],inactive
same,Potency,[6],inactive
same,"activity change, negative = inhibition",[7],-3.35% (inactive)
same,max response,[7]; [13],16.1%
same,max response,[7]; [14],14.7%
CCOC(=O)/C=C/[C@H](C[C@@H]1CCNC1=O)NC(=O)[C@@H](CC(=O)[C@@H](NC(=O)c1cc(C)on1)C(C)C)Cc1ccc(F)cc1,Potency,[4],inactive
same,Potency,[5],4.77 µM (active)
COc1c2c(cc3c1OCO3)C13C=CC(OC)CC1N(C2)CC3O (stereo not drawn),Potency,[12],inactive
same,Potency,[2],inactive
same,Potency,[6],inactive
same,"activity change, negative = inhibition",[7],11.5% (inactive)
same,max response,[7]; [13],12.8%
same,max response,[7]; [14],26.7%
CCc1nc(C(N)=O)c(Nc2ccc(N3CCC(N4CCN(C)CC4)CC3)c(OC)c2)nc1NC1CCOCC1,Potency,[8],3.41 µM (active)
same,Potency,[9],inactive
same,Potency,[10],10 µM (active)
CCOc1ccc(NC(=O)Cn2cc(C(=O)c3ccccc3)c3ccccc32)cc1,Potency,[5],16.9 µM (active)
CCC(C)C(=O)O[C@@H]1C[C@@]2(C)C(c3ccoc3)OC(=O)CC23OC2(C)O[C@@]14[C@@]1(C)C(CC(=O)OC)C5(C)CC1(O)C(O)(C5OC(=O)C1(C)OC1C)C(OC(C)=O)[C@@]34O2 (stereo partly drawn),Potency,[12],inactive
same,Potency,[6],inactive
same,"activity change, negative = inhibition",[7],5.34% (inactive)
same,max response,[7]; [13],-2.48%
same,max response,[7]; [14],2.6%
Cc1[nH]c2ccc(F)cc2c1-c1nc2c3cccnc3c3ncccc3c2[nH]1,Potency,[8],0.555 µM (active)
same,Potency,[9],inactive
same,"activity change, negative = inhibition",[10],-96.1% [at 114 µM]
same,Potency,[11],1.75 µM (active)
CN(C)[C@@H]1C(=O)C(C(N)=O)C(=O)[C@@]2(O)C(=O)C3C(=O)c4c(O)ccc(Cl)c4[C@@](C)(O)C3C[C@@H]12 (stereo partly drawn),Potency,[4],inactive
same,Potency,[5],inactive
CC(=O)N1CCN(CCOc2ccc(C3CCN(C4=Nn5c(nnc5C(F)(F)F)CC4)CC3)cc2)CC1,Potency,[8],19.2 µM (active)
same,Potency,[9],inactive
same,"activity change, negative = inhibition",[10],-91.8%
same,Potency,[11],19.2 µM (active)
CC(C)(N)Cc1ccccc1,Potency,[5],inactive
C[C@@]12CC(c3ccoc3)OC(=O)C1CC[C@@]1(C)C2C2C=C[C@@]1(O)C(=O)O2 (stereo partly drawn),Potency,[2],inactive
same,Potency,[6],inactive
same,"activity change, negative = inhibition",[7],2.16% (inactive)
same,max response,[7]; [13],24.2%
same,max response,[7]; [14],26.2%
